Data taken from PMC8769072, “Proteome‐scale mapping of binding sites in the unstructured regions of the human proteome” (Molecular Systems Biology, 2022).

How the values were obtained:
[1] = molecular target: YES1 90-152, P07947
[2] = molecular target: YAP1 169-207, P46937
YAP1 169-207, P46937, sequence (P46937 169-207): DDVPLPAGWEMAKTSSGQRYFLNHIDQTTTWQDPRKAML

YES1 90-152, P07947, sequence (P07947 90-152): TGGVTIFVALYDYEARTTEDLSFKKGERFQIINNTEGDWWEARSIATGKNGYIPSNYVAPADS

Row | Binder | selected by phage display [1] | selected by phage display [2]
1 | PTPSSPLPSVPVSVPA [PLEKHN1, Q494U1] | confidence 3 (active) | 
2 | HSSRELPSRPDGVLHV [VWA5B2, Q8N398] | confidence 3 (active) | 
3 | LPLPPLPGAGIPPPPP [FMN2, Q9NZ56] | confidence 2 (active) | 
4 | PPPSYAATIASKLAIH [KLF5, Q13887] |  | confidence 3 (active)
5 | LPSAESLSRRPLPALP [EFS, O43281] | confidence 3 (active) | 
6 | SRALPATPQLPSRSGV [WIPF1, O43516] | confidence 3 (active) | 
7 | ESLPSYLESSRVNTPV [ANK3, Q12955] |  | confidence 4 (active)
8 | APTLPLPPPPGFPPLP [SETD1B, Q9UPS6] | confidence 3 (active) | 
9 | MPPPGYPHIPQALSTP [FOXJ3, Q9UPW0] |  | confidence 4 (active)
10 | NLRALPLPPRPPATST [RNF223, E7ERA6] | confidence 3 (active) | 
11 | HQQPPPYPLMHHQMPP [SMARCC1, Q92922] |  | confidence 3 (active)
12 | PLPPPPPLPKIQPLEP [ZBTB21, Q9ULJ3] | confidence 2 (active) | 
13 | QLGDLPPKPQLSDLPP [ASAP1, Q9ULH1] | confidence 2 (active) | 
14 | IELLPSYSTATLIDEP [SLC34A2, O95436] |  | confidence 3 (active)
15 | RLSLEGLPSLPSMHEY [IRS2, Q9Y4H2] | confidence 3 (active) | 
16 | APPPPGYHQNGVIRNQ [MYO1E, Q12965] |  | confidence 3 (active)
17 | TPRSSVELPPYSGTVL [USP10, Q14694] |  | confidence 2 (active)
18 | AAPTLGHRTLPLLPSL [PRRT4, C9JH25] | confidence 2 (active) | 
19 | GSPMVPSYETSVSPQA [PIKFYVE, Q9Y2I7] |  | confidence 2 (active)
20 | QALPDYSLGPHYTSQK [CSRNP1, Q96S65] |  | confidence 2 (active)
21 | DKTSSIQSRPLPSPPK [BCAR1, P56945] | confidence 2 (active) | 

Row | Binder | selected by phage display [1] | selected by phage display [2]
22 | PQKEGERALPSIPKLA [PTK2, Q05397] | confidence 3 (active) | 
23 | PTMTPPPYLPGPNASP [FOXI1, Q12951] |  | confidence 4 (active)
24 | MGDLPPYPERPAQQPP [RSPH6A, Q9H0K4] |  | confidence 2 (active)
25 | DMLPALLRPPEPLPTP [SLC39A5, Q6ZMH5] | confidence 2 (active) | 
26 | LLPPPPPGAPLPSLPF [SOBP, A7XYQ1] | confidence 2 (active) | 
27 | SPQLPQYPGLQQAQTM [MED12L, Q86YW9] |  | confidence 3 (active)
28 | QQQQQQLPALPPTPQQ [R3HDM2, Q9Y2K5] | confidence 2 (active) | 
29 | TSTLPPLPLPPLLPGD [CDK12, Q9NYV4] | confidence 3 (active) | 
30 | LPSLPLEPSLLSGVVQ [LRP10, Q7Z4F1] | confidence 2 (active) | 
31 | EAPPPYSPIGDDVQLL [ARHGAP5, Q13017] |  | confidence 3 (active)
32 | TVELEEKRFRTLPLVP [ELL3, Q9HB65] | confidence 3 (active) | 
33 | SLDALKVFDGIPPPYD [RPL13AP3, Q6NVV1] |  | confidence 2 (active)
34 | MSGHTLPPLPVPGTNS [EPPK1, P58107] | confidence 3 (active) | 
35 | TLTDLPLLPGVPMAGD [LRRC46, Q96FV0] | confidence 2 (active) | 
36 | ASEVGSPPSYSEALLD [LDLRAD3, Q86YD5] |  | confidence 3 (active)
37 | RPLPSPAPPPPQLLEA [KIF26A, Q9ULI4] | confidence 2 (active) | 
38 | QPLPPAPTSVPPAAFP [PER1, O15534] | confidence 2 (active) | 
39 | VKRTLPSPPPEEAHLP [BSN, Q9UPA5] | confidence 3 (active) | 
40 | AEFQPPYFPPPYPQPP [TFAP2E, Q6VUC0] |  | confidence 2 (active)
41 | DKPLPVPPTLRDLPPP | confidence 4 (active) | 
42 | SERELPQPPPLLSPQN [SAMD11, Q96NU1] | confidence 4 (active) | 

Row | Binder | selected by phage display [1] | selected by phage display [2]
43 | KDRPLPPAPLSPAPGP [MAP1A, P78559] | confidence 3 (active) | 
44 | QPAVFPPSFRELPPPP [IFT52, Q9Y366] | confidence 4 (active) | 
45 | SPPAYHMHVFDRPYPL [CUEDC1, Q9NWM3] |  | confidence 3 (active)
46 | VDPSKHIRPVPSLPDV [VPS54, Q9P1Q0] | confidence 2 (active) | 
47 | ELPLLPPPPSLPTIGA [SETD5, Q9C0A6] | confidence 3 (active) | 
48 | EYEKLPAYLATSPIPT [LPIN2, Q92539] |  | confidence 3 (active)
49 | NQQKALPPPPASIPPP [FMN1, Q68DA7] | confidence 2 (active) | 
50 | TAGPGRPLPQRPMPDQ [ZFHX2, Q9C0A1] | confidence 2 (active) | 
51 | PGRGLPQLPSSAYSVD [ST5, P78524] | confidence 4 (active) | 
52 | FAGLPLPLPPTSQGLS [PROSER1, Q86XN7] | confidence 3 (active) | 
53 | SPSQYINEENLPVYPD [KNL1, Q8NG31] |  | confidence 2 (active)
54 | LQRTLPSVPPDTKLSK [TCF24, Q7RTU0] | confidence 2 (active) | 
55 | AYPPSYPSAMSPTHHL [FNDC3B, Q53EP0] |  | confidence 2 (active)
56 | TFRWTSLTRELPPPPP [KMT2B, Q9UMN6] | confidence 2 (active) | 
57 | IAPPQYVTTSASNIVS [ARID2, Q68CP9] |  | confidence 4 (active)
58 | AAVGVSKPLPSVPPSI [MADD, Q8WXG6] | confidence 2 (active) | 
59 | TKTPPRDLPTIPGVTS [EIF4EBP1, Q13541] | confidence 3 (active) | 
60 | LPPPPPPDRPYSVGAE | confidence 4 (active) | 
61 | SSENPYATIRDLPSLP [PEAR1, Q5VY43] | confidence 4 (active) | 
62 | LQEQQQQQMHLQPPSY [TRERF1, Q96PN7] |  | confidence 2 (active)
